According to the supplement of paper PMC6555819:

Legend:
Assay in all cases: PBM binding z-score (relative to random genomic background probes); higher = stronger binding; sequences stand for … in GC…GCGATTGACAGCGTAGAATGAAGG
[1] = test system: RARb homodimer (NR concentration 270 nM)
Procedure, shortened: (§1)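 Antibodies against each partner of ligand-free nuclear receptor dimers (one per run) detected binding on custom Agilent 4×180K protein-binding microarrays after 1 h incubation. The double-stranded probes had 34-nt variable regions carrying direct-repeat seeds, single-nucleotide variants, half-site ablations and random human genomic background sequences. Binding z-scores, from regression-normalized fluorescence, use the random background probes as reference.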

[2] = test system: RARg:RXRa (NR concentration 270 nM, RXRa partner concentration 90 nM)
Procedure, shortened: as §1

[3] = test system: RARg homodimer (NR concentration 270 nM)
Procedure, shortened: as §1

[4] = test system: RXRa DBDmut IVT, anti-RXR (DBD mutation: RXRa K156A/R161A, NR concentration 90 nM)
Procedure, shortened: as §1

[5] = test system: RXRa homodimer (NR concentration 180 nM)
Procedure, shortened: as §1

[6] = test system: THRa:RXRa (NR concentration 90 nM, RXRa partner concentration 90 nM)
Procedure, shortened: as §1

[7] = test system: THRa homodimer (NR concentration 90 nM)
Procedure, shortened: as §1

[8] = test system: VDR homodimer (NR concentration 270 nM)
Procedure, shortened: as §1

Sequence	PBM binding z-score [1]	PBM binding z-score [2]	PBM binding z-score [3]	PBM binding z-score [4]	PBM binding z-score [5]	PBM binding z-score [6]	PBM binding z-score [7]	PBM binding z-score [8]
ATCTCTAGGTAAAGTTCAGAGAAAGATCGATAGA	2.23	2.13	2.6	1.45	1.42	1.13	-0.103	2.03
CTCGTAAGGTCGTGCTCAGGTGAGTATACCAAAC	2.05	3.84	2.77	2.39	2.68	4.18	2.99	1.5
CCTTACGGTTCAAGGTTATAGCACGGGTGGTACG	1.39	1.69	1.21	2.6	2.38	2.15	1.41	3.31
TCTTGTAGATCAAAGGATAAGAAAGCCGAAGCCT	-1.11	-0.0685	-0.196	0.579	0.0933	-0.444	-0.847	-0.298
CCTAGCAGGCCCGGGTCACTCAAGCATTTCGCTT	2.02	1.96	1.46	-0.519	2.43	2.71	1.3	0.294
CGTCCAAGGTCAATGCTAGGTCGGTGAAAGCATT	4.24	6.11	6.15	3.31	4.83	3.79	1.98	2.04
ATCGAAAGGTAGTGAGGTGAGTATACAGAAAGGC	0.406	0.407	0.62	-0.693	0.164	1.5	0.917	-0.237
